Assay [1] in a line: ATG_GRE_CIS: Attagene CIS-FACTORIAL HepG2 Assay for human Glucocorticoid Response Elements (GRE) (AID 2282947). To be noted: HepG2 GRE cis-reporter, Attagene multiplex mRNA; actives raise or lower the signal. The method, boiled down:
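Transiently transfected HepG2 cells carrying GRE cis-reporter units (endogenous TF activity) dosed 24 h; reporter mRNA quantified by RT-PCR, 6-FAM labelling, HpaI digestion and capillary electrophoresis. Bidirectional fit versus DMSO baseline.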

Assay [2] can be described thus: ATG_M_32_CIS: Attagene CIS-FACTORIAL HepG2 Assay for M32 Transcription Factor (Internal Marker) (AID 2282949).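 Further: background control marker of the multiplexed CIS panel rather than a real target.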 The note with it: HepG2 Attagene cis-factorial M32 reporter, mRNA; actives raise or lower the signal. The method, boiled down: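 Fluorescent capillary electrophoresis peaks of HpaI-digested, FAM-labelled RT-PCR reporter products give the signal. Source: transiently transfected human liver HepG2 cells, 24 h after chemical dosing; bidirectional fitting against DMSO.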

A short description of assay [3]: ATG_M_06_CIS: Attagene CIS-FACTORIAL HepG2 Assay for M06 Transcription Factor (Internal Marker) (AID 2282950). The note with it: HepG2 Attagene CIS-FACTORIAL M06 internal marker reporter; actives raise or lower the signal. The method, boiled down:
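Cells (HepG2, transiently carrying cis-driven reporter units) receive chemical for 24 h before RNA isolation. Reporter cDNA is PCR-amplified, FAM-labelled by primer extension, HpaI-digested and sized on a capillary analyser.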

The target in assay [4] is Hypoxia-inducible factor 1-alpha (Homo sapiens) (UniProt Q16665). Description: ATG_HIF1a_CIS: Attagene CIS-FACTORIAL HepG2 Assay for human Hypoxia Inducible Factor 1 (HIF1A) (AID 2282951). To be noted: HepG2 Attagene cis-factorial HIF1a reporter transcription; actives raise or lower the signal. The method, boiled down: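 Transient MRTU transfection of human HepG2 liver cells, 24 h compound treatment, then total RNA isolation, oligo(dT) reverse transcription, PCR amplification, fluorescent labelling and capillary electrophoresis of reporter fragments. Gain or loss relative to DMSO.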
Hypoxia-inducible factor 1-alpha (Homo sapiens), sequence (Q16665 whole entry, looked up, the tested form may be a part): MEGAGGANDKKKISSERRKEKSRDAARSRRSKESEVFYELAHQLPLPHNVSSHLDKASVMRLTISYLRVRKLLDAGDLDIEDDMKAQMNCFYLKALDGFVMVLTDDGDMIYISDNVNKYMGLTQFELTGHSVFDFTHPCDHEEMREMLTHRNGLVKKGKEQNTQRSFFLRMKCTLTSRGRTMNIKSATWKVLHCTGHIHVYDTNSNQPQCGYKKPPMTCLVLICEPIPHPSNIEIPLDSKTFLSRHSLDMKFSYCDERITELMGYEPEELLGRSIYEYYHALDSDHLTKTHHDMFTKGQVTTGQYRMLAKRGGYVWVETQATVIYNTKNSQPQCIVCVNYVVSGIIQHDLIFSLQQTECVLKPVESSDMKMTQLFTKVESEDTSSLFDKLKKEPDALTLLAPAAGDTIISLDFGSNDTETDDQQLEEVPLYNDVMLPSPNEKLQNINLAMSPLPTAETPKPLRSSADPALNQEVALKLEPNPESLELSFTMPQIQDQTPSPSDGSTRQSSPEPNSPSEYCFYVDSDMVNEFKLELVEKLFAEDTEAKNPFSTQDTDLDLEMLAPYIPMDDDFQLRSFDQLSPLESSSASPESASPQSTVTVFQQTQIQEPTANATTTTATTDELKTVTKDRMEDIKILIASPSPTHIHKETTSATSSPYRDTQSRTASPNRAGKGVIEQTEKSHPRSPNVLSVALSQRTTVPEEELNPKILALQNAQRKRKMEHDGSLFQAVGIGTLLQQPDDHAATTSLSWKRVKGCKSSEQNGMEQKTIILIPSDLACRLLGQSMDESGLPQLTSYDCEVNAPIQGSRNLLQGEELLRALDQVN

The target in assay [5] is Hepatocyte nuclear factor 6 (Homo sapiens) (UniProt Q9UBC0). Put plainly: ATG_HNF6_CIS: Attagene CIS-FACTORIAL HepG2 Assay for human Hepatocyte Nuclear Factor 6 (HNF6) (AID 2282952). The note with it: HepG2 Attagene cis-factorial HNF6 reporter transcription; actives raise or lower the signal. In outline: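 Transiently transfected HepG2 cells expressing cis-regulated reporter transcription units were exposed to chemical for 24 h in a 24-well format. Reporter transcript abundance was determined by fluorescence capillary electrophoresis.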
Hepatocyte nuclear factor 6 (Homo sapiens), sequence (Q9UBC0 whole entry, looked up): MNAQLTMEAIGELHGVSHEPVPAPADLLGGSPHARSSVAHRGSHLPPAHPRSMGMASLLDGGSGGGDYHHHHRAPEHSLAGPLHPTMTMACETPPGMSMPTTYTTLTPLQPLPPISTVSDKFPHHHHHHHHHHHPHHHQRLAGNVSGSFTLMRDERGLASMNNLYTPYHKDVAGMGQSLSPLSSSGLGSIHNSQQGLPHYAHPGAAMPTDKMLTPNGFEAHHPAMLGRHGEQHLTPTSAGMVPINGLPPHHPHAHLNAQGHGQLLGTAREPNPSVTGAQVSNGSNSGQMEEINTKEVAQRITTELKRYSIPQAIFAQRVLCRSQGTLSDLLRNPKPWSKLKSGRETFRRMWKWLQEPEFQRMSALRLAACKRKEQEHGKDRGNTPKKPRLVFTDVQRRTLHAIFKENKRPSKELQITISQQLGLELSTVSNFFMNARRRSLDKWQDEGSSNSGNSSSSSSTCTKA

Assay [6] has as its target Heat shock factor protein 1 (Homo sapiens) (UniProt Q00613). Put plainly: ATG_HSE_CIS: Attagene CIS-FACTORIAL HepG2 Assay for human Heat Shock Transcription Factor 1 (HSE) (AID 2282953). To be noted: HepG2 HSE cis-reporter, Attagene RNA transcription; actives raise or lower the signal. In outline: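 Liver-derived HepG2 cells carry transiently introduced multiple reporter units governed by cis promoters. Reporter RNA measured 24 h post-dose through reverse transcription, PCR amplification, fluorescent labelling and capillary electrophoresis, normalised to DMSO.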

The nature of assay [7]: ATG_MRE_CIS: Attagene CIS-FACTORIAL HepG2 Assay for human Metal Responsive Element (MRE) (AID 2282954). To be noted: HepG2 MRE cis-reporter transcription, Attagene multiplex; actives raise or lower the signal. The method, boiled down: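 HepG2 cells transiently transfected with cis-element-driven reporter units; mRNA measured 24 h after dosing. Reporter transcripts quantified by RT-PCR, FAM labelling, HpaI digestion and capillary electrophoresis; bidirectional fit versus DMSO.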

Assay [8] in a line: ATG_PBREM_CIS: Attagene CIS-FACTORIAL HepG2 Assay for human Phenobarbital-responsive Enhancer Module (PBREM) (AID 2282955). To be noted: HepG2 PBREM cis-reporter, Attagene multiplexed transcription; actives raise or lower the signal. The method, boiled down:
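Endogenous transcription factors in human liver HepG2 cells drive a PBREM cis-element reporter, whose transcript level after 24 h treatment is quantified by RT-PCR with capillary electrophoresis; activity fitted in both directions against DMSO.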

For assay [9], the target named is Paired box protein Pax-6 (Homo sapiens) (UniProt P26367). Description: ATG_Pax6_CIS: Attagene CIS-FACTORIAL HepG2 Assay for human Paired Box 6 (PAX6) (AID 2282956). The note with it: HepG2 CIS-FACTORIAL PAX6 reporter transcription, RNA readout; actives raise or lower the signal. In outline:
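HepG2 cells transiently transfected with multiplexed cis-promoter reporter units (endogenous TF activity) were dosed for 24 h. Reporter mRNA was quantified by RT-PCR, 6-FAM labeling, HpaI digestion and capillary electrophoresis; bidirectional fitting versus DMSO baseline.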

Assay [10] is described as follows: ATG_PXRE_CIS: Attagene CIS-FACTORIAL HepG2 Assay for human Pregnane X Receptor Element (PXRE) (AID 2282957). The note with it: HepG2 Attagene CIS-FACTORIAL PXRE reporter, mRNA; actives raise or lower the signal. The method, boiled down: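 Cis-element reporter mRNA in human hepatoma HepG2 cells is measured 24 h post-dosing by RT-PCR, primer-extension labeling and capillary electrophoresis; gain or loss of signal is fitted relative to DMSO.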

Assay [11] is described as follows: ATG_PPRE_CIS: Attagene CIS-FACTORIAL HepG2 Assay for human Peroxisome Proliferator-activated Response Element (PPRE) (AID 2282958). The note with it: HepG2 PPRE cis-element reporter, Attagene transcription factor profiling; actives raise or lower the signal. In outline: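 HepG2, transient MRTU transfection (cis promoter elements, endogenous TFs). 24 h dosing. RNA → oligo(dT) RT → PCR → 6-FAM primer extension → HpaI digest → CE. Bidirectional fit vs DMSO.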

The nature of assay [12]: ATG_RORE_CIS: Attagene CIS-FACTORIAL HepG2 Assay for human RAR-related Orphan Receptor Element (RORE) (AID 2282959). The note with it: HepG2 Attagene cis-factorial RORE reporter, mRNA; actives raise or lower the signal. The method, boiled down:
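Transient MRTU transfection of human HepG2 liver cells (FuGene 6); 24 h compound exposure; TriZol RNA, oligo(dT) RT, PCR, FAM labeling, HpaI cut, CE fragment analysis. DMSO = negative control/baseline.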

A short description of assay [13]: ATG_Sox_CIS: Attagene CIS-FACTORIAL HepG2 Assay for human SRY-box transcription factor (SOX) (AID 2282960). To be noted: HepG2 Attagene cis-factorial SOX reporter, mRNA; actives raise or lower the signal. In outline: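 Endogenous factor activity in human liver HepG2 cells carrying transfected cis-regulated reporter units. RNA taken 24 h post-dose, reverse-transcribed, PCR-amplified and sized by capillary electrophoresis. Gain or loss of signal fitted relative to DMSO.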

The target in assay [14] is Transcription factor Sp1 (Homo sapiens) (UniProt P08047). Description: ATG_Sp1_CIS: Attagene CIS-FACTORIAL HepG2 Assay for human Specificity Protein 1 (Sp1) (AID 2282961). To be noted: HepG2 Sp1 cis-reporter transcription, actives raise or lower the signal. The method, boiled down: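 Transient MRTU-transfected HepG2, 24 h compound exposure. Total RNA → oligo(dT) RT → PCR of reporter → 6-FAM primer extension → HpaI digest → CE. Endpoint fitted both directions vs DMSO.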
Transcription factor Sp1 (Homo sapiens), sequence (P08047 whole entry, looked up): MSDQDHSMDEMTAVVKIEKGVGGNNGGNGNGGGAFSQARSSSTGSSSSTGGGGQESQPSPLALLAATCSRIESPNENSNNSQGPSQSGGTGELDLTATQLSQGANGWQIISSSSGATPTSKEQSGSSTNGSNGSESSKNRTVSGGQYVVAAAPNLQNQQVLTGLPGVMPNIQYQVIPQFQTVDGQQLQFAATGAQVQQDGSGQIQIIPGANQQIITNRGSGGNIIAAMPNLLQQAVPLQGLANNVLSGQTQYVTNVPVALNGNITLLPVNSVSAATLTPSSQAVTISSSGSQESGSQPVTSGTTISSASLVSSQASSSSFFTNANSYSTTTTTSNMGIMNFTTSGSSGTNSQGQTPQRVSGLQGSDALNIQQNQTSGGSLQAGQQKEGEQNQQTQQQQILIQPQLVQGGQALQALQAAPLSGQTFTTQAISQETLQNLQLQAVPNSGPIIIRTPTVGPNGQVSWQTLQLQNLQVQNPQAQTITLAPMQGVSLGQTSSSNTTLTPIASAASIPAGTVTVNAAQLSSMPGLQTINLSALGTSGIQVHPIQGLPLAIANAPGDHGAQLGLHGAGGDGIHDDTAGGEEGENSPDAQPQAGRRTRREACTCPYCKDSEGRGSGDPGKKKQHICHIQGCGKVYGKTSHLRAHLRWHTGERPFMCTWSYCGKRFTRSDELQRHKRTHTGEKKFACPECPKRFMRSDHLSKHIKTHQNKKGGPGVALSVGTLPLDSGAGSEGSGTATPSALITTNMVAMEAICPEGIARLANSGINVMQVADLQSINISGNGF

The nature of assay [15]: ATG_SREBP_CIS: Attagene CIS-FACTORIAL HepG2 Assay for human Sterol Regulatory Element Binding (SREBP) (AID 2282962). The note with it: HepG2 Attagene cis-factorial SREBP reporter, mRNA; actives raise or lower the signal. In outline:
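HepG2 cells transiently transfected with multiplexed cis-element reporter units report endogenous transcription factor activity. After 24 h of chemical exposure, reporter mRNA was quantified by RT-PCR, 6-FAM labelling, HpaI digestion and capillary electrophoresis; bidirectional fits used DMSO as baseline.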

The nature of assay [16]: ATG_TA_CIS: Attagene CIS-FACTORIAL HepG2 Assay for human TA Basal Promoter (AID 2282964). The note with it: HepG2 Attagene CIS-factorial TA basal promoter reporter; actives raise or lower the signal. The method, boiled down:
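Background internal-marker endpoint from a 52-component HepG2 cis-reporter panel. Cells treated 24 h; reporter transcripts quantified via RT-PCR and CE fluorescence against DMSO baseline.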

The nature of assay [17]: ATG_TCF_b_cat_CIS: Attagene CIS-FACTORIAL HepG2 Assay for human T-Cell-Factor with beta-catenin (TCF/b-cat) (AID 2282965). To be noted: HepG2 TCF/beta-catenin cis-reporter transcription, actives raise or lower the signal. The method, boiled down: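 HepG2, transient MRTU transfection, cis-element-driven reporters (endogenous TFs). 24 h compound exposure. Readout: reporter mRNA by RT-PCR + 6-FAM primer extension, HpaI digest, capillary electrophoresis. Gain/loss fit vs DMSO baseline.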

The nature of assay [18]: ATG_ISRE_CIS: Attagene CIS-FACTORIAL HepG2 Assay for human Interferon Regulatory Factor 1 (IRF1) binding to an Interferon-Stimulated Response Element (ISRE) (AID 2282948). To be noted: HepG2 ISRE cis-reporter (Attagene), mRNA transcription readout; actives raise or lower the signal. In outline: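 HepG2 cells transiently transfected with multiplexed cis-promoter reporter units; after 24 h compound exposure, reporter mRNA quantified by RT-PCR, FAM labelling, HpaI digestion and capillary electrophoresis. Bidirectional fit versus DMSO baseline.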

For assay [19], the target named is Signal transducer and activator of transcription 3 (Homo sapiens) (UniProt P40763). Put plainly: ATG_STAT3_CIS: Attagene CIS-FACTORIAL HepG2 Assay for human Signal Transducer and Activator of Transcription 3 (STAT3) (AID 2282963). To be noted: HepG2, Attagene cis-factorial STAT3 reporter transcription; actives raise or lower the signal. In outline: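 HepG2 cells transiently transfected with multiple cis-element-driven reporter units report endogenous transcription factor activity. After 24 h compound exposure, reporter mRNA is measured by RT-PCR, 6-FAM labelling, HpaI digestion and capillary electrophoresis. Fitted bidirectionally versus DMSO.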
Signal transducer and activator of transcription 3 (Homo sapiens), sequence (P40763 whole entry, looked up): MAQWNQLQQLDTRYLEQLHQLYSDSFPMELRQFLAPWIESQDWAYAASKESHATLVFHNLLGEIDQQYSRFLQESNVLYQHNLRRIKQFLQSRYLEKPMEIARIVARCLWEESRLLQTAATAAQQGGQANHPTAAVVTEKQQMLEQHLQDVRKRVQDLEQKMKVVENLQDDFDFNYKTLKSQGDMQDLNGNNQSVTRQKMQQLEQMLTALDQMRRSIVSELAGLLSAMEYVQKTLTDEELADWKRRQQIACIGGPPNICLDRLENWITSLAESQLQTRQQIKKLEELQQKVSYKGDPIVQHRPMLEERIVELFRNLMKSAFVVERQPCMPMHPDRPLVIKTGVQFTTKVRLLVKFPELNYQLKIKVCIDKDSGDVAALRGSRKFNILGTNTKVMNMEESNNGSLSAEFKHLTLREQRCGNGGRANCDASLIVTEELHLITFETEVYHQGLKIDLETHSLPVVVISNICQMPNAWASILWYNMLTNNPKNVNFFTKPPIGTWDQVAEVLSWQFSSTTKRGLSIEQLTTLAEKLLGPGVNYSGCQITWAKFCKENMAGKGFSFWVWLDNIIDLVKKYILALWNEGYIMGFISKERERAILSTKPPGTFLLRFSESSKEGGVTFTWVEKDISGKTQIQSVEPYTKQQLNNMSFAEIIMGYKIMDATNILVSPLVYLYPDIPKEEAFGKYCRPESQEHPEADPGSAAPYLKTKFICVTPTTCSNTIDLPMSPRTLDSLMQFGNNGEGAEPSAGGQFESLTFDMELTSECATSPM

The source made the active and inactive calls. How the source made its calls: active means hit-call score of the fitted dose curve at least 0.9, where 1 is the maximum; inactive means score below 0.9.

Heat shock factor protein 1 (Homo sapiens), sequence (Q00613 whole entry, looked up): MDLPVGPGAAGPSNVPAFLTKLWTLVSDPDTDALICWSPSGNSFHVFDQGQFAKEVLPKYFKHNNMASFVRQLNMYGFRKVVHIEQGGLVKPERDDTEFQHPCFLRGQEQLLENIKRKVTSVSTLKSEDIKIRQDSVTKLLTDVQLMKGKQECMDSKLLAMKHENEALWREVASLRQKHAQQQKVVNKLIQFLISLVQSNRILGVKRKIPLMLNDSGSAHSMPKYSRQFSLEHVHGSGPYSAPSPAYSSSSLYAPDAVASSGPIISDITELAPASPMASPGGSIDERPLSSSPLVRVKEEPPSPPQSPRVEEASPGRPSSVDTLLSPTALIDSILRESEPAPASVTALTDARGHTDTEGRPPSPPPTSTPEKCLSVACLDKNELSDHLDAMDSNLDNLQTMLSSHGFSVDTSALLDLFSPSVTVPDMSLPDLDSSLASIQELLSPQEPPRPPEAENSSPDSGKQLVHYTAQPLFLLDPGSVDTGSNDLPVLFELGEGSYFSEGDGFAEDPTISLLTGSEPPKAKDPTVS
Paired box protein Pax-6 (Homo sapiens), sequence (P26367 whole entry, looked up): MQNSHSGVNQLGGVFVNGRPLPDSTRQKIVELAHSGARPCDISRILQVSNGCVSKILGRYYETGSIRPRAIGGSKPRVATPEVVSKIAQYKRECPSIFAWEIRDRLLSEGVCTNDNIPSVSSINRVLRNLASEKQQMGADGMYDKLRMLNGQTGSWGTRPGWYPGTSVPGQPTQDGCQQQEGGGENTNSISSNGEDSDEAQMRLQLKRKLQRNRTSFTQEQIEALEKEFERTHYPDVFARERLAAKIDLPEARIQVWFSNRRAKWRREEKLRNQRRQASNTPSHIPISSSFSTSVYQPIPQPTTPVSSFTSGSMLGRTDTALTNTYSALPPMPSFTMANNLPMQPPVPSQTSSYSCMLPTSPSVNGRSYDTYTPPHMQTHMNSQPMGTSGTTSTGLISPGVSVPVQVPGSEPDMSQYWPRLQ

`Cc1ccc(N)c([N+](=O)[O-])c1`: the call in [1], in assay [2], in assay [3], in assay [4], in [5] and in assay [6] was inactive. Besides, the compound was called inactive in assay [7], in [8], in [9], in [10], in [11] and in [12]. The compound was classed as inactive in [13], in assay [14], in [15], in [16] and in assay [17].
Take `CC=CC(=O)N(CC)c1ccccc1C`: the outcome in assay [1], in assay [18], in assay [2], in assay [3], in [6] and in assay [7] was inactive. The outcome in assay [8], in [9], in [12], in [13], in assay [14] and in assay [15] was inactive. The result in [19], in [16] and in assay [17] was inactive. Besides, the AC50 in assay [10] is 11.1 µM (active).
On to `CC(C)CCCCCOC(=O)CCS`, for which the call in assay [1], in assay [2], in assay [3], in [4], in assay [5] and in [6] was inactive. Also, the outcome in assay [7], in assay [8], in assay [9], in assay [11], in assay [13] and in assay [14] was inactive. Moreover, the compound was called inactive in [19], in assay [16] and in assay [17]. Further, the AC50 in assay [10] was 6.6 µM (active).
Take `CCN(CC)c1ccc(C(=O)c2ccccc2C(=O)O)c(O)c1`: the call in [1], in assay [2], in assay [3], in assay [4], in [5] and in assay [6] was inactive. For the same compound, the compound was classed as inactive in [7], in [9], in [12], in assay [13], in assay [14] and in [15]. The outcome in assay [19] and in [17] was inactive. Also, the results for the AC50 in assay [8] and in assay [10] were 1.89 µM (active) and 1.09 µM (active), respectively.
For `C[Si](C)O[Si](C)(C)O[Si](C)(C)O[Si](C)C`, the result in assay [1], in [18], in assay [2], in [4], in [5] and in [6] was inactive. In addition, the outcome in [7], in [9], in [12], in [13], in [14] and in assay [15] was inactive. For the same compound, the outcome in [19] and in assay [16] was inactive. Moreover, the AC50 in assay [10] is 17 µM (active).
For `CCCCCCCC/C=C\CCCCCCCC(=O)OCCO`, the call in assay [1], in assay [2], in [3], in [4], in assay [5] and in [6] was inactive. Also, the outcome in assay [7], in assay [9], in assay [11], in assay [12], in assay [13] and in assay [14] was inactive. For the same compound, the result in [15], in assay [19], in assay [16] and in [17] was inactive. The AC50 in assay [10] is 12.8 µM (active).
Take `c1ccc(-c2ccccn2)nc1`: the compound was called inactive in [1], in assay [18], in assay [2], in assay [3], in assay [5] and in assay [6]. The compound was classed as inactive in assay [7], in [9], in [10], in assay [11], in assay [12] and in [14]. Besides, the compound was called inactive in [15], in assay [19], in [16] and in assay [17].
With `O=S(=O)(O)c1ccc2cc(O)c(S(=O)(=O)O)cc2c1`, the outcome in assay [1], in assay [2], in assay [3], in assay [5], in assay [6] and in [8] was inactive. Moreover, the outcome in assay [10], in assay [11], in assay [13], in assay [14], in assay [19] and in [16] was inactive. Also, the AC50 in assay [18] is 160 µM (active); in [7], 169 µM (active); in assay [9], 151 µM (active).

In general, AC50 refers to the midpoint of the concentration-response curve, whichever way the signal moves.

The values are drawn from PubChem BioAssay (EPA / NIEHS).
